# Reference: PubChem BioAssay (NCI)
# About 83,000 compounds went through this panel and 20% of them were active in at least one assay; those are over-represented in the sample as a whole.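 Values shown are percent growth following 48 h exposure of cells in 96-well plates to a single concentration of compound; below 10 was considered active.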 Unmarked numbers belong to inactive results. Calls of active or inactive are those of the source.
# Experiments:
# Experiment in all cases: NCI-60 one-dose screen, 48 h (100 = growth as untreated, 0 = no growth, -100 = all killed)
# Details in all cases: 10 µM unless noted
# SR leukemia = test system: SR leukemia
# RPMI-8226 leukemia = test system: RPMI-8226 leukemia
# OVCAR-8 ovarian = test system: OVCAR-8 ovarian
# OVCAR-5 ovarian = test system: OVCAR-5 ovarian
# OVCAR-4 ovarian = test system: OVCAR-4 ovarian
# SK-OV-3 ovarian = test system: SK-OV-3 ovarian
# IGROV1 ovarian = test system: IGROV1 ovarian
# OVCAR-3 ovarian = test system: OVCAR-3 ovarian
# HS 578T breast = test system: HS 578T breast
# NCI/ADR-RES ovarian = test system: NCI/ADR-RES ovarian
# T-47D breast = test system: T-47D breast
# BT-549 breast = test system: BT-549 breast
# MDA-MB-435 melanoma = test system: MDA-MB-435 melanoma
# SW-620 colon = test system: SW-620 colon
# MCF7 breast = test system: MCF7 breast
# HCT-116 colon = test system: HCT-116 colon
# HCC-2998 colon = test system: HCC-2998 colon
# KM12 colon = test system: KM12 colon
SMILES,growth (SR leukemia),growth (RPMI-8226 leukemia),growth (OVCAR-8 ovarian),growth (OVCAR-5 ovarian),growth (OVCAR-4 ovarian),growth (SK-OV-3 ovarian),growth (IGROV1 ovarian),growth (OVCAR-3 ovarian),growth (HS 578T breast),growth (NCI/ADR-RES ovarian),growth (T-47D breast),growth (BT-549 breast),growth (MDA-MB-435 melanoma),growth (SW-620 colon),growth (MCF7 breast),growth (HCT-116 colon),growth (HCC-2998 colon),growth (KM12 colon)
COc1cc(C2C=C(c3cccc(NC(C)=O)c3)Nc3ncnn32)cc(OC)c1OC (configuration not stated),-5.94% (active),19%,24.3%,34.8%,59.8%,35.5%,30.4%,-40.5% (active),19%,76.1%,64.7%,-0.0208% (active),-47.7% (active),27.6%,18.3%,20.3%,24%,15.2%
CCOC(=O)c1nnn(-c2ccccc2)c1C1=CN(C)CCC1,88.8%,113%,102%,99.9%,99.9%,97.2%,104%,100%,91.9%,102%,93.3%,99.4%,105%,101%,92.9%,87.7%,95.9%,99.9%
COc1cc(/C=C/c2nc(Nc3ccc(S(=O)(=O)Nc4cc(C)on4)cc3)c3ccccc3n2)ccc1O,19.4%,72.9%,73.5%,88.7%,91%,86%,59.5%,65.2%,78.5%,51%,58.4%,107%,-44.1% (active),39.1%,30.7%,54.6%,81.9%,31.8%
NC(=S)c1csc(CCNC(=O)c2ccccc2)n1,107%,102%,106%,117%,91.2%,101%,112%,113%,102%,110%,103%,96.5%,110%,105%,90.7%,97.6%,103%,109%
Cc1cnc(Nc2ccc(N3CCN(C)CC3)cc2)nc1Nc1ccc(Cl)c(NS(=O)(=O)C(C)(C)C)c1,-3.93% (active),5.58% (active),21.7%,19.9%,27.9%,-6.97% (active),6.84% (active),9.51% (active),-6.51% (active),21%,39.8%,-5.14% (active),31.6%,1.76% (active),5.84% (active),8.83% (active),-48.1% (active),8.8% (active)
COc1cc(-c2ccc(N=Nc3c(O)c(C(=O)Nc4ccccc4OC)cc4ccccc34)c(OC)c2)ccc1N=Nc1c(O)c(C(=O)Nc2ccccc2OC)cc2ccccc12,41.8%,97.2%,99.3%,99.6%,98.9%,103%,88.3%,99.3%,84.8%,96.4%,103%,90.2%,99.9%,91.8%,91.1%,81.8%,97.7%,94.8%
C=CCO[C@H]1CO[C@H]2[C@@H]1OC[C@@H]2Oc1ccc(Nc2ccnc(Nc3ccc(O[C@H]4CO[C@H]5[C@@H]4OC[C@@H]5OCC=C)c(Cl)c3)n2)cc1Cl,-1.74% (active),-32.7% (active),-4.18% (active),-55.7% (active),-86.7% (active),115%,-94.1% (active),-85.5% (active),-38.6% (active),-63.6% (active),-39.7% (active),32.7%,-88.4% (active),-58.9% (active),-71.1% (active),-29.7% (active),-93.3% (active),-72.1% (active)
COc1ccc(O)c(-c2cc(-c3ccccc3)c(C#N)c(=O)[nH]2)c1,89%,81.2%,96.3%,124%,97.4%,92.6%,98.8%,95.9%,89.6%,97.3%,79.3%,70.6%,102%,105%,87.5%,89.7%,99.8%,90.8%
O=C(O)C1C[C@](O)(c2ccc(F)cc2)[C@@H](c2ccc(F)cc2)O1 (some centres not stated),73.8%,69.1%,95.1%,90.8%,107%,97.5%,71.8%,146%,124%,96.5%,88.2%,71%,99.1%,116%,97.5%,100%,115%,131%
